Laboratory results reported in PubChem BioAssay AID977607 (Broad Institute, 2014).
Screen size: about 1,500 compounds; about 460 (31%) were called active. Another 1% or so got no clear call; they are omitted.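 The calls were made as follows: active = curve reaches 40% activation over neutral controls at an AC40 no higher than the top valid tested concentration; inconclusive = no clear call, values can overlap the other calls; inactive = signal moving opposite to the expected increase, and the rest.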 These entries were drawn from the full list. Potency and affinity values are given separately.

Experiment: GLuc-reported insulin release enhancers, glucose-stimulated beta cells – cell-based, INS-1E, Gaussia luciferase, luminescence, cherry-pick, set 2, dose response (AID 977607);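 also: 0% = median of the plate neutral control wells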
Details: INS-1E GLuc insulin secretion reporter, 2-3 h, active compounds read high; at 35 µM, 100% = signal doubled over neutral wells unless noted

Row | Structure (SMILES) | max activation
1 | Cc1ccc(-n2nnnc2SCc2ccc(C(=O)O)cc2)cc1C | -23.5% [at 3.8 µM, 100% = signal doubled over neutral wells] (inactive)
2 | N#Cc1sc2nc(C3CC3)cc(-c3ccccc3)c2c1N | -14.8% [at 0.015 µM, 100% = signal doubled over neutral wells] (inactive)
3 | N#CC1=C(N)Oc2nc(-c3ccccc3)[nH]c2C1c1cccnc1 (centres undefined) | -20.8% [at 0.005 µM, 100% = signal doubled over neutral wells] (inactive)
4 | O=C1CSC(c2cccc(O)c2)N1Cc1ccccc1 (centres undefined) | -24.7% [at 0.005 µM, 100% = signal doubled over neutral wells] (inactive)
5 | C/C=C/c1ccc(OCCN2C(=O)NC(C)(C)C2=O)c(OC)c1 | -11.4% [at 0.005 µM, 100% = signal doubled over neutral wells] (inactive)
6 | CCn1ccc(C(=O)Nc2ccccc2SC)n1 | -10.4% [at 0.046 µM, 100% = signal doubled over neutral wells] (inactive)
7 | NS(=O)(=O)c1ccc(CNC(=O)c2cc(S(=O)(=O)N3CCOCC3)ccc2N2CCCC2)cc1 | -17.8% [at 0.0016 µM, 100% = signal doubled over neutral wells] (inactive)
8 | O=S(=O)(NCc1ccccc1)c1ccc(S(=O)(=O)N2CCCCC2)cc1 | -11.7% [at 3.8 µM, 100% = signal doubled over neutral wells] (inactive)
9 | CNS(=O)(=O)c1ccc2c3c(cccc13)C(=O)N2 | 19.7% (inactive)
10 | CC(=O)Nc1cccc(-n2c(=O)n(Cc3ccccc3)c(=O)c3[nH]cnc32)c1 | 18.8% [at 1.2 µM, 100% = signal doubled over neutral wells] (inactive)
11 | N#CCCCc1cc2ccccc2cn1 | -14.5% [at 0.046 µM, 100% = signal doubled over neutral wells] (inactive)
12 | COc1cc(/C=N/NC(=O)CNC(=O)c2cccs2)ccc1O | -23.7% [at 0.015 µM, 100% = signal doubled over neutral wells] (inactive)
13 | COc1cc(/C=N/Nc2cc(C)nc(NS(=O)(=O)c3ccc(C)cc3)n2)ccc1O | 36.9% [at 3.8 µM, 100% = signal doubled over neutral wells] (inactive)
14 | COc1ccc(/C=N/NC(=O)Cn2cnc3ccccc3c2=O)cc1OC | 23.7% [at 11 µM, 100% = signal doubled over neutral wells] (inactive)
15 | CCNc1nc(CC)nc2c1oc1ccccc12 | -18.9% [at 0.015 µM, 100% = signal doubled over neutral wells] (inactive)
16 | Cc1cccc(-n2c(C)c(C)c3c(N)ncnc32)c1 | 29.8% (inactive)
17 | N#CCc1nn2c(-c3ccccc3)ccnc2c1C#N | -20% [at 0.015 µM, 100% = signal doubled over neutral wells] (inactive)

Row | Structure (SMILES) | max activation
18 | COc1ccc(/C=C/c2nc(C#N)c(NCCN(C)C)o2)cc1OC | -15.9% [at 0.42 µM, 100% = signal doubled over neutral wells] (inactive)
19 | CCOCC(=O)Nc1c(C(=O)OCC)oc2ccccc12 | 28.8% [at 3.8 µM, 100% = signal doubled over neutral wells] (inactive)
20 | Nc1[nH]c(C(=O)c2ccccc2)c(-c2ccncc2)c1C(=O)NCc1cccc2ccccc12 | -29.2% (inactive)
21 | C[C@@H]1CN([C@H](C)CO)C(=O)c2cc(C3=CCCCC3)cnc2O[C@H]1CN(C)C(=O)CN1CCOCC1 | -24.7% [at 0.005 µM, 100% = signal doubled over neutral wells] (inactive)
22 | O=C(c1cccs1)N(Cc1ccc(Cl)cc1)C1CCS(=O)(=O)C1 (centres undefined) | 21.3% (inactive)
23 | O=C(c1cccs1)N(Cc1cccc(F)c1)C1CCS(=O)(=O)C1 (centres undefined) | 26.2% [at 0.005 µM, 100% = signal doubled over neutral wells] (inactive)
24 | CCOC(=O)C1=NN(C(=O)Nc2cccc(C(F)(F)F)c2)C2C(=O)N(c3cccc(C(F)(F)F)c3)C(=O)C12 (centres undefined) | 17.3% [at 3.8 µM, 100% = signal doubled over neutral wells] (inactive)
25 | N#Cc1ccc(-c2ccc3c(c2)[C@@H]2[C@@H](CCN2C(=O)C2CCCC2)[C@@H](CO)N3)cc1 | -29.6% (inactive)
26 | O=C(CCn1nc(-c2ccc(Cl)cc2)ccc1=O)NCCCN1CCCCCC1 | -17.5% [at 0.005 µM, 100% = signal doubled over neutral wells] (inactive)
27 | CC(C)(C)C1=Nn2c(nnc2C2CCCCC2)SC1 | 27% [at 11 µM, 100% = signal doubled over neutral wells] (inactive)
28 | C=CCNc1cc(C)oc(=O)c1C(=O)CCC | -21.1% [at 0.015 µM, 100% = signal doubled over neutral wells] (inactive)
29 | CCN1CCN(CCCNC(=O)c2ccc3c(c2)N(Cc2ccccc2)CCS3)CC1 | -25.6% [at 11 µM, 100% = signal doubled over neutral wells] (inactive)
30 | CCOC(=O)c1sc2nc(C)[nH]c(=O)c2c1C | 8.29% [at 0.135 µM, 100% = signal doubled over neutral wells] (inactive)
31 | CCCCc1nc(N)c(C#N)c(-c2ccco2)c1CCC | 35.2% (inactive)
32 | COc1ccc(CCNC(=O)CCCc2nnc3n(C)c(=O)c4sccc4n23)cc1OC | -17.7% [at 0.0016 µM, 100% = signal doubled over neutral wells] (inactive)
33 | COc1ccc(CCNC(=O)CCC(=O)c2cccs2)cc1OC | 35.6% [at 1.2 µM, 100% = signal doubled over neutral wells] (inactive)
34 | COc1ccc(-n2c3c(c(=O)[nH]c2=O)C(NS(=O)(=O)c2ccc(Cl)cc2)(C(F)(F)F)C(=O)N3)cc1 (centres undefined) | -27.1% [at 0.015 µM, 100% = signal doubled over neutral wells] (inactive)
